Experiments:
Assay in all cases: log2 ratio of Biotin-Ahx-Ub-VS probe labelling (fragment/DMSO); higher = less target engagement (more negative = stronger competition), active = hit call of the paper (q ≤ 0.05, log2 ratio ≤ -1)
Settings in all cases: compound concentration: 200 uM; treatment time: 3 h
USP34 = USP34 (UniProt Q70CQ2)
Summary of the method: (§1)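 Fragment (200 µM) or vehicle was incubated for 3 h with triplicate HEK293T lysate samples of 495 µg, which were then treated with Biotin-Ahx-Ub-VS at 0.5 µM final for 1 h. Labelled DUBs were enriched on NeutrAvidin, digested with LysC and trypsin, and analysed by diaPASEF LC-MS/MS. Values are average log2 fragment/vehicle ratios from an unpaired t-test on global-median-normalised Spectronaut label-free quantities, using proteins with ≥2 unique peptides.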

USP36 = biological target: T1, USP36 (UniProt Q9P275)
T1 sequence (whole entry): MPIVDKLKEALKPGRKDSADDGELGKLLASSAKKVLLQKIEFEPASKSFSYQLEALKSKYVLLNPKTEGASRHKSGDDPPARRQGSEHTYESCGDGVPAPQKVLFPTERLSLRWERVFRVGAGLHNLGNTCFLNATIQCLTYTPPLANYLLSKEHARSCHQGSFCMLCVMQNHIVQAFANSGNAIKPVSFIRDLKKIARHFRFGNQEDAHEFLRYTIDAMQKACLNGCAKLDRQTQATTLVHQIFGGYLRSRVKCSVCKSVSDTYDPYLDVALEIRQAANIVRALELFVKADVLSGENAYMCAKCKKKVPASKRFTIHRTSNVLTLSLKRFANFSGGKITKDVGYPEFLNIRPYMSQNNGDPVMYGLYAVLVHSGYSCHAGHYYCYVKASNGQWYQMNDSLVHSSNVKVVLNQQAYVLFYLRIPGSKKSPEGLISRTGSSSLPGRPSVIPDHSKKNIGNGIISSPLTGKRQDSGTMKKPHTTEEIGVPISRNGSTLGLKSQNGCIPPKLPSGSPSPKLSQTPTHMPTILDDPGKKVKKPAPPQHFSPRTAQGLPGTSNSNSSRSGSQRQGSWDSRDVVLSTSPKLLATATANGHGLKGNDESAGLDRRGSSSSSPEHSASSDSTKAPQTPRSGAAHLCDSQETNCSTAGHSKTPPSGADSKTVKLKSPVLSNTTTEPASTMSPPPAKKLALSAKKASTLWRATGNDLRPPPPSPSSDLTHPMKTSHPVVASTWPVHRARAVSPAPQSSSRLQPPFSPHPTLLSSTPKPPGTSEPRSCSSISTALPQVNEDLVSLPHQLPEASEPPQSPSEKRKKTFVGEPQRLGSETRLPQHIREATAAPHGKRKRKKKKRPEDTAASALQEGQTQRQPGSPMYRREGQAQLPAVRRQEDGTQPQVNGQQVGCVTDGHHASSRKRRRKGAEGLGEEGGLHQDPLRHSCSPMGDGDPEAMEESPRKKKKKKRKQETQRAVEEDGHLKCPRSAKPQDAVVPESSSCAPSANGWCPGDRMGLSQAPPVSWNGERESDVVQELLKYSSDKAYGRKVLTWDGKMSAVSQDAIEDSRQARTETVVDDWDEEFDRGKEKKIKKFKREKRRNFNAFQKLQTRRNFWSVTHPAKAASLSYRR
Summary of the method: as §1

USP38 = biological target: T2, USP38 (UniProt Q8NB14)
T2 sequence (whole entry): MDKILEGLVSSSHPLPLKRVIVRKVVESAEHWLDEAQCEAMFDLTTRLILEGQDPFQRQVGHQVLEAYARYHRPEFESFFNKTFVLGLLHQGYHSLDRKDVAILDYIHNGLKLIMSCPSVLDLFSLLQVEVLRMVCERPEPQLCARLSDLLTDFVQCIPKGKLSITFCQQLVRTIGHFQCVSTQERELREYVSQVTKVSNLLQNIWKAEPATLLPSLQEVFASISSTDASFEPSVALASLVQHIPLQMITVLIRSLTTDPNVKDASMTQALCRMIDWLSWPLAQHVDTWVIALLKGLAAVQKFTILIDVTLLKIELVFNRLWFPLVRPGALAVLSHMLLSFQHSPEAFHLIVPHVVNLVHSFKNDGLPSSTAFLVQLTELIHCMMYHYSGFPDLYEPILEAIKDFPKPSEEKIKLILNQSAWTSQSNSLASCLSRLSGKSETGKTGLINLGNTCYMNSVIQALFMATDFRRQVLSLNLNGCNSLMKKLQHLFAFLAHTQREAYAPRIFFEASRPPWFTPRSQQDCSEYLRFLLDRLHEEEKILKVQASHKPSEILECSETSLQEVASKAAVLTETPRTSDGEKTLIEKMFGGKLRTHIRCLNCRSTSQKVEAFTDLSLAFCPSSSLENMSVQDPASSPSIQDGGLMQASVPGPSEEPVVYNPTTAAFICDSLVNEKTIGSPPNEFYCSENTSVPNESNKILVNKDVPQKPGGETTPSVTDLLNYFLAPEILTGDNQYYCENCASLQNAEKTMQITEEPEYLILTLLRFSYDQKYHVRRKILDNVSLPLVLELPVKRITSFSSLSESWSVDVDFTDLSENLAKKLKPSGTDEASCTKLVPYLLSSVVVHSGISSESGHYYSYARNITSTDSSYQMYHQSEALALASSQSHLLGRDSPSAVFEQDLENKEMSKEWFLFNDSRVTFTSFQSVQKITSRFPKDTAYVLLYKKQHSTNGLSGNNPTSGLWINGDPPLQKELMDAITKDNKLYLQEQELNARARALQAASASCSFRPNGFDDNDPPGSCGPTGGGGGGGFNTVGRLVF
Summary of the method: as §1

USP39 = biological target: T3, USP39 (UniProt Q53GS9)
T3 sequence (whole entry): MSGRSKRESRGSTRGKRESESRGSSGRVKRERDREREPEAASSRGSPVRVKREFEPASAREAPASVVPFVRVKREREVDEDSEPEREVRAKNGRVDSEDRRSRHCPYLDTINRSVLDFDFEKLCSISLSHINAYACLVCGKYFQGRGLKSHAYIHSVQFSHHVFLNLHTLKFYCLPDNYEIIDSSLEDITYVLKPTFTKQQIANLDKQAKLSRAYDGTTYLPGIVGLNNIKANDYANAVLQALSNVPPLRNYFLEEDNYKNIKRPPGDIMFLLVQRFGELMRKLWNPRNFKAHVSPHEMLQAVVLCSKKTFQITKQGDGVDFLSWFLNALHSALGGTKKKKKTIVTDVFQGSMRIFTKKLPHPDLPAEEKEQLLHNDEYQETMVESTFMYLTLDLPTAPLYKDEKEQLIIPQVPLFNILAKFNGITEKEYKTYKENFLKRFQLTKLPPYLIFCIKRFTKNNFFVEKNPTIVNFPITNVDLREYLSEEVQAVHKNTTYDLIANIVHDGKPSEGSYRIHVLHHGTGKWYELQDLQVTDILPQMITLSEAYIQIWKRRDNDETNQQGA
Summary of the method: as §1

USP4 = biological target: T4, USP4 (UniProt Q13107)
T4 sequence (whole entry): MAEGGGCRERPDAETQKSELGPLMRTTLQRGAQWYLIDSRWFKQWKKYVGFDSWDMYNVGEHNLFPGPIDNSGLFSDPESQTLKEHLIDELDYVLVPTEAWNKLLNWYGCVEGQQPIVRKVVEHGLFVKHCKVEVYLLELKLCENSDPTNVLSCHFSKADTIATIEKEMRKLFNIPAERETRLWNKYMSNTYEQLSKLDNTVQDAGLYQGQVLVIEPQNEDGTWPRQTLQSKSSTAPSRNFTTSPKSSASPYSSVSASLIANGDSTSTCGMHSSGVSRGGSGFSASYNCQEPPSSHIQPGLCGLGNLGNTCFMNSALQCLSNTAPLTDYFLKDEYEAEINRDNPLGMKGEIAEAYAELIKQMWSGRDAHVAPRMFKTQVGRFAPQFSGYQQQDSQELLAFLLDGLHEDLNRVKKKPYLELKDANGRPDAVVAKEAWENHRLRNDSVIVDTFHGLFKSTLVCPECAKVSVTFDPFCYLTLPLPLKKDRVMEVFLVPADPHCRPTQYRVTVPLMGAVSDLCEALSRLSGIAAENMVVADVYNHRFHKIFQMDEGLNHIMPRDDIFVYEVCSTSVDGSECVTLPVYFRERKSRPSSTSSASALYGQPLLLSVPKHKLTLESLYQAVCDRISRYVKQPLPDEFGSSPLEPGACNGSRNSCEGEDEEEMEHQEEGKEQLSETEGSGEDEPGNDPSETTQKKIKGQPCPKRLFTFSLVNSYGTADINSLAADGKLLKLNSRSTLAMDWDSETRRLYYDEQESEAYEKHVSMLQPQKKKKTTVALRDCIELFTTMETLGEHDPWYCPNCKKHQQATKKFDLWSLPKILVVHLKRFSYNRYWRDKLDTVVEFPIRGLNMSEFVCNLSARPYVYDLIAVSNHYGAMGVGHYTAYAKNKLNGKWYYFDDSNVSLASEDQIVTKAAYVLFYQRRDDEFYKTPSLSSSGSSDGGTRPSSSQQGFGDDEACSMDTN
Summary of the method: as §1

Measured: log2 ratio of Biotin-Ahx-Ub-VS probe labelling

Sequence of USP34 (Q70CQ2 whole entry, the tested form may be a part): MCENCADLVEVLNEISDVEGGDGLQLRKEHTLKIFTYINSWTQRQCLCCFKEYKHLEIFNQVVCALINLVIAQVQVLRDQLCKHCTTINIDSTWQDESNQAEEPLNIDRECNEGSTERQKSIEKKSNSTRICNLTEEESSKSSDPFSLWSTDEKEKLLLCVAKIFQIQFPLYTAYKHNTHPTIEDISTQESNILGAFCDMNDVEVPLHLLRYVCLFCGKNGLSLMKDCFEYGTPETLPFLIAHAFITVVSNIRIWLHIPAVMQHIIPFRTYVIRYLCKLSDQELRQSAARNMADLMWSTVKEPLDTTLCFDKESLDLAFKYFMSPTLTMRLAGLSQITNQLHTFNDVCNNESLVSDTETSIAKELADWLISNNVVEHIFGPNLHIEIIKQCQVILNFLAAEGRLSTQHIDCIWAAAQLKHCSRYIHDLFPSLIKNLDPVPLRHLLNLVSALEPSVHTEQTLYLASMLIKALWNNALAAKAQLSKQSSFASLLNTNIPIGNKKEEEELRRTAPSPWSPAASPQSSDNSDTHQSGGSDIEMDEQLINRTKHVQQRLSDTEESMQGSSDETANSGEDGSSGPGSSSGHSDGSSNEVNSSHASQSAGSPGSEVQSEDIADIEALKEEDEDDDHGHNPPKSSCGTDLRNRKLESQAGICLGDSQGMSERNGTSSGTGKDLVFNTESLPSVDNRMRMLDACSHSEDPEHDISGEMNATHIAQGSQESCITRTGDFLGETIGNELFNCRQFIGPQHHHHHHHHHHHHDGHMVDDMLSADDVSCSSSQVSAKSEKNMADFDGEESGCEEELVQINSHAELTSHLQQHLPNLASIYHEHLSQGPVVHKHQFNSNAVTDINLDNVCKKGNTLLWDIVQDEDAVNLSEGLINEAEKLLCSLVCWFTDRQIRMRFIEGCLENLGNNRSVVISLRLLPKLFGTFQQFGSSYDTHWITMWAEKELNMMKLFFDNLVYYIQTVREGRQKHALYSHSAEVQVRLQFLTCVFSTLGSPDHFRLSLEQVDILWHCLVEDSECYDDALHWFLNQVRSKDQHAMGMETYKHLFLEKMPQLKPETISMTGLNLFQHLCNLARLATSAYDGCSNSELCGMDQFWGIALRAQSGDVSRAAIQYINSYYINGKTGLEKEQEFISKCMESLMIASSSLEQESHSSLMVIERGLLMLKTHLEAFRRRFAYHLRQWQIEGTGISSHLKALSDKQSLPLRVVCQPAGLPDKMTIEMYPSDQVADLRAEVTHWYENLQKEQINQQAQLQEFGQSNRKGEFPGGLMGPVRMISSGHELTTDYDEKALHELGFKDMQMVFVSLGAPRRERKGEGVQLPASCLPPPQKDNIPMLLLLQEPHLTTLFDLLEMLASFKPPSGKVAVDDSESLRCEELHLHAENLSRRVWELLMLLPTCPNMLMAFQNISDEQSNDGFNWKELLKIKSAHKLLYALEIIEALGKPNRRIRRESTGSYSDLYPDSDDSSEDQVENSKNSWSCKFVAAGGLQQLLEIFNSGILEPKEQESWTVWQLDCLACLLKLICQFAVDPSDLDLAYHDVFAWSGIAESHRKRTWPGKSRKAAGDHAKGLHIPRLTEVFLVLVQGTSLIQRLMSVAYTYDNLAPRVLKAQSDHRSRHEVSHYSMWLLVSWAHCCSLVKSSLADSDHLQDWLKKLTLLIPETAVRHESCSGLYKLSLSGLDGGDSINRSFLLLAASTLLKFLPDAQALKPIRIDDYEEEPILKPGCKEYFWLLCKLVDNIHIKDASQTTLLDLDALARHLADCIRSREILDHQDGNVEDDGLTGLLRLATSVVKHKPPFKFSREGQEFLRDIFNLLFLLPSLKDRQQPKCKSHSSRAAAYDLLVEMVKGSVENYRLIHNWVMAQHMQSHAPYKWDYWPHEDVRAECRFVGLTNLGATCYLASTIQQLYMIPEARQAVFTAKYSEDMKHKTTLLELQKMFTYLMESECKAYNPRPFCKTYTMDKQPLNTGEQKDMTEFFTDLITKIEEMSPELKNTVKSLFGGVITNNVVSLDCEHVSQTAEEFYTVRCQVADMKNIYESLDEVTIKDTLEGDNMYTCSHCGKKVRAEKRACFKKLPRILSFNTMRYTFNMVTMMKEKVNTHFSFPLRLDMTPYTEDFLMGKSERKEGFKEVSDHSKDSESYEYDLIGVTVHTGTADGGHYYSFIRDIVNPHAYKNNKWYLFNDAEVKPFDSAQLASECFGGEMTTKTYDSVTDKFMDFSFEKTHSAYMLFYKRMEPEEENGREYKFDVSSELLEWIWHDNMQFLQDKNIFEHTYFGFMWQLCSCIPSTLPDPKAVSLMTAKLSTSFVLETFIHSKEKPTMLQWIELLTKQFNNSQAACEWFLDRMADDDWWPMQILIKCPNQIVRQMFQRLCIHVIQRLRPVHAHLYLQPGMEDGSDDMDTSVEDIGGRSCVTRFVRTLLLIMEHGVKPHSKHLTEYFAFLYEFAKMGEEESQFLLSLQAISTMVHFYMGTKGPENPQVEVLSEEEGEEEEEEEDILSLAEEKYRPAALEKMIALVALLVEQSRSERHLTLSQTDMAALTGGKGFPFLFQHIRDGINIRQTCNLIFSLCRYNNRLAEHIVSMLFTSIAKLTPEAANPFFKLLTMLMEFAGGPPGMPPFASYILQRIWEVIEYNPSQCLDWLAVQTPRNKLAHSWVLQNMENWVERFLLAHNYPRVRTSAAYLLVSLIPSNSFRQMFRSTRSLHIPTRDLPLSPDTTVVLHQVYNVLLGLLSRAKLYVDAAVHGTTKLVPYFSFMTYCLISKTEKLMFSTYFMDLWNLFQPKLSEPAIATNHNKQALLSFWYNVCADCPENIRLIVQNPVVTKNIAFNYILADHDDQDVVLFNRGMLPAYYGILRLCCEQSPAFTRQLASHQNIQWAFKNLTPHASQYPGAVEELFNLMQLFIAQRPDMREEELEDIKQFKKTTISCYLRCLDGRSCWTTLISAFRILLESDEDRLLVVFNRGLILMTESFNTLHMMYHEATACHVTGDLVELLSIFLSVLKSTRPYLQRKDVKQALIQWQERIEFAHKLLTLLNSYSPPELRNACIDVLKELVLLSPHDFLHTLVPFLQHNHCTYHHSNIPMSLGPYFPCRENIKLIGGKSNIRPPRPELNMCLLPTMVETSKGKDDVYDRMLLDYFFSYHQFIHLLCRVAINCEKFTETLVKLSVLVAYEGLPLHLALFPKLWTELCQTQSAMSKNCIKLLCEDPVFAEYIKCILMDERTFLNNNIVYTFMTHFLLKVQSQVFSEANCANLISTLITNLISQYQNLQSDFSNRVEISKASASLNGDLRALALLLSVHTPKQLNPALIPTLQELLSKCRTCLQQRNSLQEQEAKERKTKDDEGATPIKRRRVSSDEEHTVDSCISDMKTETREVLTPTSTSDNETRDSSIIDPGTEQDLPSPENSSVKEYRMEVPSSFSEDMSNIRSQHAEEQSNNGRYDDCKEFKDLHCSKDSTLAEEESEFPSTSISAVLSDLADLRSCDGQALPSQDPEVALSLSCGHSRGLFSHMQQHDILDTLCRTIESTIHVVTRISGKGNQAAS

CC(=O)Nc1ccc(NC(=O)CCl)cc1
inactive: USP34 -0.128 | USP36 -0.0191 | USP38 0.0936 | USP39 0.432 | USP4 -0.163

From the supplement of paper PMC11732987, “Enantioselective OTUD7B fragment discovery through chemoproteomics screening and high-throughput optimisation” (Communications Chemistry, 2025)
